# Measured values as given in PubChem BioAssay (NCI).
# The panel holds about 83,000 compounds, 20% with a hit somewhere; the sample as a whole holds those more often.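 48-hour exposure, single concentration, 96-well plates; percent growth endpoint where 0 means no net growth. Active: below 10.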 A number with no mark means an inactive call. Calls of active or inactive are those of the source.
# Test system: HS 578T breast
# Assay: NCI-60 one-dose screen, 48 h (100 = growth as untreated, 0 = no growth, -100 = all killed)
# Details: 10 µM unless noted
row,Compound,growth
1,COc1ccc(Cn2cc3c(c2-c2ccccc2)CCc2cnoc2-3)cc1OC,5.72% (active)
2,Cc1ccc2c(O)c(O)cc(NC(C)CCCN)c2n1 (stereo not given),80.8%
3,CC(C)(C)c1ccc([I+]c2ccc(C(C)(C)C)cc2)cc1,29.1%
4,COC(=O)/C(Br)=C/c1c[nH]c2ccc(Br)cc12,100%
5,COC(=O)c1ccc2[nH]c(O)c(C(=Nc3ccc(N(C)C(=O)CN4CCN(C)CC4)cc3)c3cccc(OC)c3)c2c1,6.7% (active)
6,C#CCCCCCCC[C@@H]1OC(=O)[C@H]([C@@H](C)CC)NC(=O)[C@@H]([C@@H](C)CC)NC(=O)CC(=O)[C@@H]1C,84.6%
7,COC(=O)c1ccc2[nH]c(O)c(C(=Nc3ccc(N(C)C(=O)CN4CCN(C)CC4)cc3)c3ccc(C)cc3)c2c1,-2.52% (active)
8,COC(=O)C(C)[C@H]1CC[C@@H]2[C@]1(C)CC=C1[C@]23C=C[C@]2(C[C@@H](OC(C)=O)CC[C@]12C)C(C(=O)OC)C3C(=O)OC (stereo not given in full),102%
9,Cc1nc2c(nnn2-c2ccccc2)c2nc(-c3ccccc3)oc(=O)c12,107%
10,CC(O)C(N)=O (stereo not given),108%
11,Nc1nc2c(c3cnccc13)C(c1cccc(Cl)c1)Cc1cnccc1-2 (stereo not given),38.9%
12,CC(=O)OCC1O[C@@H](OC(C)=O)[C@@H](NC(=O)NS(=O)(=O)c2ccccc2)C(OC(C)=O)[C@@H]1OC(C)=O (stereo not given in full),109%
13,CCOC(=O)c1ccc2n1CCCc1cnc(NC(C)=O)nc1-2,99.6%
14,CCCCCCCCCCCCCCCCCC1=NCCN1CCNC(C)=O,110%
15,Clc1ccc(N/N=C(/c2ccccc2)c2ccccn2)nc1,80.6%
16,COc1ccc(-n2nnnc2-c2cn[nH]c2C(F)(F)F)cc1,101%
17,COc1cc2ncnc(-n3ncc4cc(NC(=O)Nc5ccc(Cl)c(Cl)c5)ccc43)c2cc1OC,-5% (active)
18,CCOC(=O)c1c(C)oc2ncnc(Nc3ccc(C(=O)NCCc4ccccc4)cc3)c12,51.2%
19,CC(=O)/C(=C/c1ccc(-c2ccccc2)cc1)C(=O)c1ccccc1,102%
20,N=C(N)c1ccc(-c2ccc(-c3ccc(F)cc3)s2)cc1,-59.4% (active)

row,Compound,growth
1,NC(=O)CC(NC(=O)COc1ccc(Cl)cc1Cl)C(=O)O (stereo not given),107%
2,Cc1nc(NC(=O)NC2CCCCC2)sc1C(=O)NN,105%
3,CCOC(=O)C1=C(C(F)(F)F)NC(=S)NC1CN1C(=O)c2ccccc2C1=O (stereo not given),109%
4,NC(=O)c1c(Nc2ccccc2)nn2cc(-c3nc4ccccc4s3)c(N)nc12,93.3%
5,O=C(/C=C/c1ccc(Br)cc1)c1ccccc1,100%
6,Cc1c(O)c(N=Nc2ccc(C(=O)O)c(O)c2)c2ccccc2c1O,94.7%
7,COc1ccc2c(c1)/C(=C/c1c(-c3cc(OC)c(OC)c(OC)c3)nc3sccn13)C(=O)N2,85.7%
8,CCOC(=O)c1cc(C(=O)c2ccc(Br)cc2)n2cc(C)cc(C)c12,89.2%
9,COc1cccc(Cn2cc3c(c2)-c2oncc2CC3)c1,8.85% (active)
10,CCCCCSc1ccc2nc(NC(=O)OCC)sc2c1,14.1%
11,COc1ccc(C2C3(C#N)C(N)=NC(=C(C#N)C#N)C23C#N)cc1OC (stereo not given),96.5%
12,CCCCCCCCCCCCCCCC[n+]1cccc(C#N)c1,96.6%
13,CC(C)OC(=O)c1ccc2n1CCCc1cnc(Nc3ccccc3)nc1-2,99%
14,COc1cc(Cn2ccc3c2-c2oncc2CC3)cc(OC)c1,32.4%
15,COC(=O)c1ccc(C(=Nc2ccc(N(C)C(=O)CN3CCN(C)CC3)cc2)c2c(O)[nH]c3ccc(C(=O)OC)cc23)cc1,8.61% (active)
16,COc1cccc2c1nc1cccc(OC)c1[n+]2[O-],80%
17,CC(=O)NNC(=O)c1sc(NC(C)=O)nc1C,74.9%
18,CCOC(=O)NNc1[nH]c(-c2ccc(OC)cc2)cc1C#N,96.3%
19,COc1cc(N)c2nccc(C)c2c1OC,104%
20,CCOC(=O)c1c2c(cn1Cc1ccccc1)-c1oncc1CC2,91.9%
